Out of some 5,400 compounds screened, about 190 (3.5%) showed an effect of 50% or more. This excerpt belongs to a sample that is enriched for strong results. Residues, ends and D or L forms follow the SMILES beside them. *: point of attachment. NHCH2CH2OH = OCCN*; For = O=C*

This assay relates to Vero-E6. Briefly: primary screen, phospholipidosis by LipidTOX staining; higher = more effect of the substance. Particulars: 10 µM. Summed up:
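Drug-induced phospholipidosis detected with HCS LipidTOX Red reagent in Vero-E6 cells. Compounds tested at 10 μM, with amiodarone (10 μM) as positive control and DMSO (0.1 v/v %) as vehicle.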
As for `Nc1cccc(CNC(=O)c2ccc(Oc3ccc(OCc4cccc(F)c4)cc3)nc2)c1`, the result_ITMP was -1.49%.

`c1ccc(CC(c2ccccc2)N2CCCCC2)cc1` (racemic): the result_ITMP was 6.03%.

On to `Cc1cc(Nc2ccc(NC(=O)c3ccc(Nc4ccnc5ccccc45)cc3)cc2)nc(N)n1`, for which the result_ITMP is listed as 13.5%.

As for `Cn1cnc2nc(O)nc(O)c21`, the result_ITMP was 0.82%.

For `C[C@@H]1CCCN1CCc1cc2cc(-c3ccc(C#N)cc3)ccc2o1`, the result_ITMP was determined as 66.8%.

Regarding `CC(C)(COP(=O)([O-])OP(=O)([O-])OC[C@H]1O[C@@H](n2cnc3c(N)ncnc32)[C@H](O)[C@@H]1OP(=O)([O-])O)[C@@H](O)C(=O)NCCC(=O)NCCS`, the result_ITMP was -4.31%.

Consider `Cc1cc(S(=O)(=O)[O-])c2c(C)ccc(C(C)C)cc1-2`, for which the result_ITMP is listed as -3.22%.

Take `C[C@]12CCC(=O)C=C1CCC1C2CC[C@@]2(C)C1CC[C@@H]2O` (stereo partly shown): the result_ITMP was found to be 2.46%.

`CC(O)(P(=O)([O-])O)P(=O)([O-])O`: the result_ITMP stood at -0.98%.

For the molecule `CCCN(CCC)C(=O)C(CCC(=O)[O-])NC(=O)c1ccccc1` (stereo not shown), the result_ITMP is reported as -3.27%.

`CN(C(=O)Cc1ccc(Cl)c(Cl)c1)[C@H](CN1CCCC1)c1ccccc1`: the result_ITMP came out at 53.5%.

Consider `Cc1ccc(C)c(Oc2ccncc2C(=O)N2CCN(C3CC3)c3ccccc32)c1`, for which the result_ITMP is -4.61%.

As for `c1ccc(CN(CC2=NCCN2)c2ccccc2)cc1`, the result_ITMP is reported as 16.9%.

With `C[N+](C)(C)CC(=O)[O-]`, the result_ITMP is -1.21%.

As for `O=C(CN1CCN(Cc2ccc3c(c2)OCO3)CC1)N1c2ccccc2Sc2ccccc21`, the result_ITMP is reported as 15.4%.

Regarding `Cc1nnc(SCC2=C(C(=O)[O-])N3C(=O)[C@@H](NC(=O)Cn4cnnn4)[C@H]3SC2)s1`, the result_ITMP is recorded as -0.51%.

Take `NC(CSC(c1ccccc1)(c1ccccc1)c1ccccc1)C(=O)O` (stereo in doubt): the result_ITMP is -1.96%.

In the case of `CNCC[C@H](Oc1cccc2ccccc12)c1cccs1`, the result_ITMP was 92.6%.

For the molecule `Cc1c(N)nc([C@H](CC(N)=O)NC[C@@H](N)C(N)=O)nc1C(=O)N[C@H](C(=O)N[C@@H](C)[C@H](O)[C@@H](C)C(=O)N[C@@H](C(=O)NCCc1nc(-c2nc(C(=O)NCCC[S+](C)C)cs2)cs1)[C@@H](C)O)C(O[C@H]1O[C@H](CO)[C@H](O)[C@@H](O)[C@H]1O[C@H]1O[C@H](CO)[C@@H](O)[C@H](OC(N)=O)[C@@H]1O)c1c[nH]cn1` (stereo partly shown), the result_ITMP is reported as 7.07%.

Turning to `O=c1nc[nH]c2c1cnn2[C@@H]1O[C@H](CO)[C@@H](O)[C@H]1O`, the result_ITMP amounted to 2.43%.

With `COc1cc2ncc(-c3ccccc3)nc2cc1OC`, the result_ITMP is listed as -10.1%.

Turning to `Cc1cc(Nc2ncnc3ccc(-c4ccc(CNCCS(C)(=O)=O)o4)cc23)ccc1Oc1ccn2ncnc2c1`, the result_ITMP came to 48.5%.

In the case of `Cn1cnc2c(NCc3ccccc3)nc(NCCO)nc21`, the result_ITMP is reported as -1.91%.

In the case of `CN1c2c(nc(N)[nH]c2=O)NC[C@@H]1CNc1ccc(C(=O)N[C@@H](CCC(=O)[O-])C(=O)[O-])cc1`, the result_ITMP is listed as -7.73%.

As for `CC(C)Cc1ccc(C(C)C(=O)O)cc1` (stereo not shown) [R4A_0001344_001 / SPE_M64062803], the result_ITMP is listed as -5.52%.

For `CCCCCCCC/C=C\CCCCCCCC(=O)N[C@@H](CO)Cc1ccc(O)cc1`, the result_ITMP is -1.63%.

Consider `CC[C@H](CC[C@@H](C)[C@H]1CC[C@H]2[C@@H]3CC=C4C[C@@H](O)CC[C@]4(C)[C@H]3CC[C@]12C)C(C)C`, for which the result_ITMP was 1.55%.

In the case of `CCOC(=O)OC(C)OC(=O)C1N2C(=O)C(NC(=O)[C@H](N)c3ccccc3)C2SC1(C)C` (stereo partly shown), the result_ITMP is reported as -2.51%.

Consider `CC(C)(C)c1ccc(C(O)CCCN2CCC(C(O)(c3ccccc3)c3ccccc3)CC2)cc1` (stereo not shown), for which the result_ITMP is -4.73%.

Regarding `COc1ccccc1N1CCN(CCCCNC(=O)c2ccc(-c3ccc(C(C)=O)cc3)cc2)CC1`, the result_ITMP is 6.35%.

As to `CNCCC=C1c2ccccc2CCc2ccccc21`, the result_ITMP came out at 64.4%.

As for `C[C@@H](NCCCc1cccc(C(F)(F)F)c1)c1cccc2ccccc12`, the result_ITMP is on record as 61.8%.

In the case of `CCN1CCN(Cc2ccc(C(=O)Nc3ccc(C)c(Oc4ccc5c(c4)CC(=O)N5)c3)cc2C(F)(F)F)CC1`, the result_ITMP turned out to be 99.1%.

In the case of `N=C(N)SCc1ccc(B(O)O)cc1`, the result_ITMP is -0.1%.

Turning to `c1ccc2nc(N3CCNCC3)ccc2c1`, the result_ITMP is reported as 9.23%.

Turning to `CCc1cccc(CC)c1NC(=O)c1nn(C)c2c1CCc1cnc(Nc3ccc(C(=O)NC4CCN(C)CC4)cc3OC(F)(F)F)nc1-2`, the result_ITMP is 7.96%.

Turning to `OC[C@H]1O[C@@H]2O[C@H]3[C@H](O)[C@@H](O)[C@@H](O[C@H]4[C@H](O)[C@@H](O)[C@@H](O[C@H]5[C@H](O)[C@@H](O)[C@@H](O[C@H]6[C@H](O)[C@@H](O)[C@@H](O[C@H]7[C@H](O)[C@@H](O)[C@@H](O[C@H]8[C@H](O)[C@@H](O)[C@@H](O[C@H]1[C@H](O)[C@H]2O)O[C@@H]8CO)O[C@@H]7CO)O[C@@H]6CO)O[C@@H]5CO)O[C@@H]4CO)O[C@@H]3CO`, the result_ITMP is given as -4.2%.

As to `CC(C)CC(NC(=O)C(C)NC(=O)CNC(=O)C(NC=O)C(C)C)C(=O)NC(C)C(=O)NC(C(=O)NC(C(=O)NC(C(=O)NC(Cc1c[nH]c2ccccc12)C(=O)NC(CC(C)C)C(=O)NC(Cc1c[nH]c2ccccc12)C(=O)NC(CC(C)C)C(=O)NC(Cc1c[nH]c2ccccc12)C(=O)NC(CC(C)C)C(=O)NC(Cc1c[nH]c2ccccc12)C(=O)NCCO)C(C)C)C(C)C)C(C)C` (stereo not shown) (For-VGALAVVVWLWLWLW-NHCH2CH2OH; configuration not given here), the result_ITMP was -8.15%.

As for `C[C@H](Nc1ncnc2[nH]cnc12)c1cc2ccc(F)cc2nc1-c1ccccn1` [R4A_0002240_001 / SPE_K21077415], the result_ITMP is -0.96%.

As for `CCC1=C[C@@H]2C[N@@]3CCc4c([nH]c5ccccc45)[C@@](C(=O)OC)(C2)[C@@H]13`, the result_ITMP is on record as 6.61%.

Take `Cc1cccc(C)c1-n1c(=O)c2cnc(Nc3ccc(N4CCN(C)CC4)cc3)nc2n2c3ccccc3nc12`: the result_ITMP was 81.7%.

Turning to `Fc1ccc(-n2cc(CCCCN3CCC4(CC3)OCc3ccccc34)c3ccccc32)cc1`, the result_ITMP came to 26.9%.

Consider `Cc1nc2ccc(Oc3ccc(F)cc3)cc2c(=O)n1C[C@H]1CCCN(C(C)C)C1`, for which the result_ITMP is 56.3%.

As for `Cc1nc(Nc2cnn(C3CCNCC3)c2)nc2c1N(C)C(=O)c1cc3ccccc3cc1N2C`, the result_ITMP is on record as 103%.

`CCCCc1oc2ccccc2c1C(=O)c1cc(I)c(OCCN(CC)CC)c(I)c1`: the result_ITMP is given as 55.1%.

As for `C[C@@H]1CC[C@H]2C(C)(C)[C@H]3C[C@@]12CC[C@@]3(C)O`, the result_ITMP is listed as 4.78%.

Regarding `COc1cc2nccc(Oc3ccc(NC(=O)C4(C(=O)Nc5ccc(F)cc5)CC4)cc3)c2cc1OC`, the result_ITMP was found to be 0.07%.

Consider `NC(N)=NC(=O)c1cnn(-c2cccc3ncccc23)c1C1CC1`, for which the result_ITMP stood at -1.94%.

Consider `CC(=O)OCC1=C(C(=O)[O-])N2C(=O)[C@@H](NC(=O)CCCC(N)C(=O)[O-])C2SC1` (stereo partly shown), for which the result_ITMP is listed as 1.34%.

On to `CCC[C@@H]1C[C@@H](C(=O)N[C@@H]([C@H]2O[C@H](SC)[C@H](OP(=O)(O)O)[C@@H](O)[C@H]2O)[C@H](C)Cl)N(C)C1`, for which the result_ITMP was -1.73%.

For the molecule `COc1cc2cc(c1Cl)N(C)C(=O)C[C@H](OC(=O)C(C)C)[C@]1(C)O[C@H]1[C@H](C)[C@@H]1C[C@@](O)(NC(=O)O1)[C@H](OC)/C=C/C=C(\C)C2`, the result_ITMP is reported as -0.8%.

In the case of `Cc1ccc(-c2n[nH]c3c2C(c2cccc(O)c2)N(c2ccc(C(=O)O)cc2)C3=O)cc1` (stereo not shown), the result_ITMP is reported as 0.62%.

Take `C[C@]12CC[C@@H]3c4ccc(OC(=O)N(CCCl)CCCl)cc4CC[C@H]3[C@@H]1CC[C@@H]2OP(=O)([O-])[O-]`: the result_ITMP is -4.08%.

As to `CC(C)(C)NCC(O)COc1cccc2c1C[C@H](O)[C@H](O)C2` (mixture of isomers), the result_ITMP stood at -2.49%.

Regarding `CC1=CC(=O)[N-]S(=O)(=O)O1`, the result_ITMP is given as -5.65%.

For the molecule `C/C=C(\C(=C\C)c1ccc(O)cc1)c1ccc(O)cc1`, the result_ITMP is given as 0.7%.

Consider `COc1ccc2cc(-c3[nH]c(-c4ccc(S(C)=O)cc4)nc3-c3ccncc3)ccc2c1` (stereo not shown), for which the result_ITMP is listed as -3.68%.

`COc1ccc2cc1Oc1ccc(cc1)C[C@H]1c3cc(c(OC)cc3CCN1C)Oc1c(OC)c(OC)cc3c1[C@H](C2)N(C)CC3`: the result_ITMP is given as 17.4%.

For the molecule `O=C([O-])c1ccccc1Nc1cc(Cl)ccc1C(=O)[O-]`, the result_ITMP is -3.54%.

For `CNc1ncc2cc(-c3cc(NC(=O)NCCC(C)(C)C)c(F)cc3C)c(C)nc2n1`, the result_ITMP is reported as -7.16%.

For `CCOc1cc(C(C)(C)C)ccc1C1=N[C@@](C)(c2ccc(Cl)cc2)[C@@](C)(c2ccc(Cl)cc2)N1C(=O)N1CCN(CCCS(C)(=O)=O)CC1`, the result_ITMP is reported as 106%.

In the case of `O=C(O)CCc1ccc(NCc2cccc(Oc3ccccc3)c2)cc1`, the result_ITMP is given as -4.86%.

As for `O=C1Nc2ccc(Cl)c3c2C1(CCCCN1CC=C(c2ccc(Cl)cc2)CC1)CCC3` (stereo not shown), the result_ITMP amounted to 70.2%.

On to `CN1CCN2c3ccccc3Cc3ccccc3C2C1` (stereo not shown), for which the result_ITMP is 15.9%.

Turning to `COCCCC/C(=N\OCCN)c1ccc(C(F)(F)F)cc1`, the result_ITMP is listed as 48.9%.

Take `OCCN1CCN(CCCN2c3ccccc3Sc3ccc(C(F)(F)F)cc32)CC1`: the result_ITMP was found to be 60.4%.

`CC(=O)C(=O)[O-]`: the result_ITMP is recorded as -8.52%.

For `C=CCCCCCCCCC(=O)[O-]`, the result_ITMP is 1.9%.

On to `c1ccc2c(c1)Sc1ccccc1N2CC1CN2CCC1CC2` (stereo not shown), for which the result_ITMP is on record as 71.6%.

With `C=C1/C(=C/C=C2\CCC[C@]3(C)[C@@H]([C@H](C)/C=C/[C@@H](C)C(C)C)CC[C@@H]23)C[C@@H](O)C[C@@H]1O`, the result_ITMP is -2.6%.

These data come from PMC13083723 (Patterns, 2026).
